Assay results reported in ChEMBL document CHEMBL1201862, “PubChem BioAssay data set” (2004).
About 2,100 (0.53%) of roughly 400,000 compounds were called active. Inconclusive results (about 14%) are left out. The rule behind the calls is not given here. This excerpt belongs to a sample that is enriched for actives.

molecular target: Ataxin-2 (Homo sapiens) (UniProt Q99700); experiment: qHTS for Inhibitors of ATXN expression.; type: functional
Sequence (Q99700 whole entry): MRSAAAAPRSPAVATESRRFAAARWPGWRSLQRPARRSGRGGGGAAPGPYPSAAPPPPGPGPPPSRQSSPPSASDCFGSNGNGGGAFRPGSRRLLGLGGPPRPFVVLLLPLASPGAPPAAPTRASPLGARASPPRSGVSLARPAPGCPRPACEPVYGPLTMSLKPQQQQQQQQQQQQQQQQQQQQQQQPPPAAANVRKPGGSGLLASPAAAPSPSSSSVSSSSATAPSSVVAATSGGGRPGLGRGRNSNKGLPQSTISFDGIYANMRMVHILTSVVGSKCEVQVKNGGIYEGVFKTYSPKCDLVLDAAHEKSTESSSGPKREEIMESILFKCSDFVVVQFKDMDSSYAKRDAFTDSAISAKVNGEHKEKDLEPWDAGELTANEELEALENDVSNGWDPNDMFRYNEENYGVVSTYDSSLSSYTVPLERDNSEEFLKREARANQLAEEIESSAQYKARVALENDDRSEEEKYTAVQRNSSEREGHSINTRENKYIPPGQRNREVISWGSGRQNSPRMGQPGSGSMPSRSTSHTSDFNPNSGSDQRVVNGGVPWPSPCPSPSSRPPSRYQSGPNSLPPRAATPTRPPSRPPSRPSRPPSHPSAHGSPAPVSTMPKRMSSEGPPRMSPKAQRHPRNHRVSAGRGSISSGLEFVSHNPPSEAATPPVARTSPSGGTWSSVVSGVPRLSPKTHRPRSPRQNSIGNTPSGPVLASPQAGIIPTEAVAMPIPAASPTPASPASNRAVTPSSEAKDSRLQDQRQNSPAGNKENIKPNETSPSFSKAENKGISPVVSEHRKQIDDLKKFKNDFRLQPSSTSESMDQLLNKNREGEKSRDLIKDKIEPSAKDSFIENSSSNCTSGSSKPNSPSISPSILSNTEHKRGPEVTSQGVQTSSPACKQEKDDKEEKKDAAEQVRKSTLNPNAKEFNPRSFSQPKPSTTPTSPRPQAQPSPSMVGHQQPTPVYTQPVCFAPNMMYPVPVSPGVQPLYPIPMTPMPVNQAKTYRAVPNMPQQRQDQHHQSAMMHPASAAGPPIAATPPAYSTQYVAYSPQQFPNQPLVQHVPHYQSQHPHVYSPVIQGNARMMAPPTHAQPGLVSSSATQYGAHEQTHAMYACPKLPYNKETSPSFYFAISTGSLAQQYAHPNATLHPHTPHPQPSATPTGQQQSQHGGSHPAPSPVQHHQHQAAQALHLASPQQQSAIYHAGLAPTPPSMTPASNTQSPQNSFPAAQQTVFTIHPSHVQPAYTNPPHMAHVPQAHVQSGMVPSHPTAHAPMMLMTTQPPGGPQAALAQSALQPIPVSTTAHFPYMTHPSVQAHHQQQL

SMILES | Potency
CCC(C)NC(=O)c1oc2ccc(S(=O)(=O)N3CCC4(CC3)OCCO4)cc2c1C (stereo not drawn) | inactive
COc1ccc(C2C=C(C)Nc3nc4ccccc4n32)cc1 (stereo not drawn) | inactive
Cc1ccc(C(=O)c2coc3c2C(=O)C(=O)c2ccccc2-3)cc1 | 39.8 µM (active)
COc1ccc(NC(=O)CON=CC(=O)Nc2ccc(C)cc2)c(OC)c1 | inactive
CC(=O)c1sc2nc(-c3ccc(C)cc3)c3c(c2c1N)CCCC3 | inactive
COc1ccc(OC)c(/C=C2\Oc3cc(OCC(=O)N4CC(O)C[C@H]4C(=O)O)ccc3C2=O)c1 (stereo partly drawn) | inactive
Cc1ccc(NC(=O)C2CC(=O)N(C(C)C)C2)cc1C (stereo not drawn) | inactive
Cc1ccc2nc3c(cc2c1)c(NC(=O)C(C)(C)C)nn3CC(C)C | inactive
COCc1cc(C)nc2sc(C(=O)Nc3ccc(C(C)=O)cc3)c(N)c12 | inactive
COc1cc(/C=C2\CCc3c2nc2ccccc2c3C(=O)O)cc(OC)c1OC | inactive
CCCNC(=O)c1cnn2c(C(F)F)cc(-c3ccccc3)nc12 | inactive
O=C(CCCCCn1c(=S)[nH]c2ccc(N3CCOCC3)cc2c1=O)NCCc1ccccc1 | inactive
COC(=O)CCNC(=O)c1ccc2nc(Cc3ccc(OC)cc3)oc2c1 | inactive
CCC(C(=O)NCCc1ccccc1)c1ccccc1 (stereo not drawn) | inactive
COc1ccc(C(=O)/C=C/C(=O)N(CC(=O)NC2CCCCC2)Cc2ccc(F)cc2)c(O)c1 | 28.2 µM (active)
COc1ccc2cc(-c3nc(Cl)c4c5c(sc4n3)CCCC5)c(=O)oc2c1 | inactive
O=C(Oc1cccc2ccccc12)C1CC1 | inactive
CCOC(=O)c1c(CC(C)C)csc1NC=C1C(=O)CCCC1=O | 39.8 µM (active)
COc1ccc(-c2nc(C#N)c(N3CCCCC3)o2)cc1 | inactive
O=[N+]([O-])c1ccc(COc2ncnc3ccccc23)cc1 | inactive
Cc1cc(O)nc2nc3ccccc3n12 | inactive
Oc1nc(N2CCOCC2)cc2ccccc12 | inactive
CCN(CC)CCCNc1oc(/C=C/c2ccccc2)nc1C#N | inactive
C=CC[C@H](CC(=O)N(CCO)Cc1ccccc1)C(=O)N[C@@H](COC(=O)[C@@H](CC=C)CC(=O)OC(C)(C)C)Cc1c[nH]c2ccccc12 | 25.1 µM (active)
CC(=O)c1sc(Nc2nc3cc4c(cc3s2)OCO4)nc1C | inactive

SMILES | Potency
Cc1noc(C)c1COc1ccc(C(=O)OCC(=O)Nc2ccc(S(N)(=O)=O)cc2)cc1 | inactive
O=C(CN1C(=O)c2ccccc2C1=O)NCc1ccc(N2CCOCC2)cc1 | inactive
O=C(Cn1c(=O)c(=O)n(Cc2ccccc2)c2ccc(Cl)cc21)NCC1CCCO1 (stereo not drawn) | inactive
O=C1CSC(=S)N1N=Cc1cccc(OCc2ccccc2)c1 | inactive
Cc1sc(Cc2nc(O)cs2)nc1-c1ccccc1 | inactive
COc1ccc(OC(C)C(=O)N(C)Cc2nc(-c3ccc(C)cc3)no2)cc1 (stereo not drawn) | inactive
N#CC1=C(N)Oc2cc(N)ccc2C1c1ccccc1Cl (stereo not drawn) | inactive
CCCc1nnc(SCC(=O)Nc2ccccc2F)o1 | inactive
N#Cc1cc2c(=O)n3ccccc3nc2n(Cc2cccnc2)c1=O | inactive
CCCCOCCCNC(=O)C[C@@H]1C[C@@]2(C(=O)OC)CCCCC=C2N(Cc2ccc(Cl)cc2Cl)C1=O | 39.8 µM (active)
Cc1oc(C(N)=O)cc1COc1ccc(C(N)=O)cc1 | inactive
S=C(NCCCN1CCOCC1)N1CCN(c2nc(-c3ccc(Cl)cc3)cs2)CC1 | 31.6 µM (active)
CCOCCCn1c(=N)c(C(=O)NC(C)c2ccccc2)cc2c(=O)n3cccc(C)c3nc21 (stereo not drawn) | inactive
Cc1cc(/C=C2\C(=N)N3N=C(S(C)(=O)=O)SC3=NC2=O)c(C)n1Cc1ccccc1 | inactive
COc1ccccc1CNCC(O)Cn1c2ccccc2c2ccccc21 (stereo not drawn) | 22.4 µM (active)
Cc1ccccc1C(=O)NNc1ncnc2c1cnn2C | inactive
O=C1c2ccccc2-c2onc3ccc(Oc4ccccc4)c1c23 | 20 µM (active)
Cc1[nH]n(-c2ccccc2)c(=O)c1N=Nc1c(O)cc(S(=O)(=O)N(C)C)c2ccccc12 | 4.47 µM (active)
CCCCN(CCCC)C(=O)C[n+]1cccc(/C=N/O)c1 | inactive
CC/N=c1\scc(C)n1/N=C/c1cc(Br)c(O)c(OC)c1 | inactive
O=C1C(Cl)=C(NC2CCCCC2)C(=O)N1Cc1ccccc1 | inactive
O=C(COC(=O)c1ccc(C(F)(F)F)cc1)NC(=O)NC1CCCC1 | inactive
CCC(C)N1C(=O)S/C(=C/c2ccc(N3CCOCC3)cc2C)C1=O (stereo not drawn) | inactive
COc1ccc(CCn2c(=N)c(C(=O)NCC3CCCO3)cc3c(=O)n4ccccc4nc32)cc1 (stereo not drawn) | 15.8 µM (active)
Cc1cc(OCC(=O)N2CCC(O)(c3ccc(Cl)cc3)CC2)c2c(C)cc(=O)oc2c1 | inactive

SMILES | Potency
O=[N+]([O-])c1cccc(S(=O)(=O)NCC2CC3CCC2C3)c1 (stereo not drawn) | inactive
CN(C)CC(O)c1ccc(C=Cc2ccc(Cl)cc2)cc1 (stereo not drawn) | 31.6 µM (active)
Cc1ccc(Nc2nc(N)nc(CCl)n2)cc1 | 4.74 µM (active)
CCCN(CCC)Cc1c(C(=O)N/N=C/C(C)=C\c2ccco2)nnn1-c1nonc1N | 25.1 µM (active)
O=C(Nc1cccc2c1C(=O)NC2=O)c1ccccc1[N+](=O)[O-] | inactive
COc1ccc(-n2c(=O)c3ccccc3n(CC(=O)Nc3cccc(OC)c3)c2=O)cc1 | 39.8 µM (active)
CCOc1ccccc1-c1nc(-c2ccc(C)nc2OC)no1 | inactive
C=CCC[C@@H](Cc1ccc(F)cc1)C(=O)OC[C@H](C)NC(=O)[C@H](CC=C)CC(=O)N(CCO)Cc1ccccc1 | 28.2 µM (active)
O=C1Cc2ccccc2C(=O)N1Cc1cccc(Cl)c1 | inactive
CCOc1cc(/C=C2\C(=N)N3N=C(CC(=O)N4CCCCC4)SC3=NC2=O)ccc1O | inactive
COc1ccc(CNC(=O)C(=O)NCC2OCCN2S(=O)(=O)c2cccs2)cc1 (stereo not drawn) | inactive
Oc1ncc(I)cc1I | inactive
CC(C)(C)OC(=O)[C@H](Cc1ccccc1)NC(=O)c1[nH]cnc1C(=O)Nc1ccc(Cl)cc1 | 39.8 µM (active)
CC(C)CN(CC(C)C)S(=O)(=O)c1ccc(C(=O)Nc2sc3c(c2C(N)=O)CC(C)(C)NC3(C)C)cc1 | inactive
CCc1ccc(C(c2ccccc2)c2c(C)[nH]c3ccccc23)s1 (stereo not drawn) | 39.8 µM (active)
COc1ccc(CNC(=O)CCC(=O)c2ccccc2)cc1 | inactive
Cc1ccc(C)c(-n2c3nc(=O)n(C)c(=O)c-3cc3ccccc32)c1 | inactive
CC(=O)/N=c1\c(C#N)cc2c(=O)n3cccc(C)c3nc2n1CCCOC(C)C | inactive
COc1ccccc1-c1ccc(/C=C2\C=CC(=O)O2)o1 | inactive
Cc1ccccc1OCC(=O)Nc1cccc(Cl)c1C | inactive
COc1ccc(-c2ccc(CN3C(C)C(=O)N(Cc4cn(CCC5OCCO5)nn4)CCS3(=O)=O)cc2)cc1 (stereo not drawn) | 35.5 µM (active)
COc1ccc(-c2c(C(F)(F)F)nn3c(O)cc(-c4ccccc4)nc23)cc1 | inactive
O=C(NC1CCCC1)c1cccc2c1C(=O)c1ccc(/C=C/c3ccccc3)cc1S2(=O)=O | inactive
Cc1cc(C)c(C#N)c(SCc2ccc(F)cc2)n1 | inactive
CCN(CC)S(=O)(=O)c1cc([N+](=O)[O-])ccc1NNC(=O)Nc1ccc(Cl)c(Cl)c1 | 39.8 µM (active)

SMILES | Potency
COc1cc(N2C(=O)C=CC2=O)ccc1N1C(=O)C=CC1=O | 15 µM (active)
O=C(Cn1ncc(Cl)c(Cl)c1=O)N1CCOCC1 | 39.8 µM (active)
CCOC(=O)c1cc2c(=O)n3ccccc3nc2n(CC(C)C)/c1=N\C(=O)C(C)Oc1ccccc1 (stereo not drawn) | inactive
CCOC(=O)c1cc2c(=O)n3ccccc3nc2n(Cc2ccccc2)c1=N | inactive
Cc1ccc(N2C(=O)/C(=C/NC3CCS(=O)(=O)C3)c3ccccc3C2=O)c(C)c1 (stereo not drawn) | inactive
CC(C)CC1C(=O)N(Cc2cn(CCC3OCCCO3)nn2)CCS(=O)(=O)N1Cc1ccc(-c2ccc(Cl)nc2)cc1 (stereo not drawn) | 31.6 µM (active)
CSc1cccc(NC(=S)N(CCCN2CCCC2)Cc2cccn2Cc2ccc(Cl)cc2)c1 | 31.6 µM (active)
CCOC(=O)Nc1ccc2c(c1)C(=NNC(N)=S)c1ccccc1-2 | 31.6 µM (active)
Nn1c(SCC(=O)Nc2c(F)cc(F)cc2Br)nnc1C1CCCCC1 | inactive
CCn1c(=N)c(C(=O)NCC2CCCO2)cc2c(=O)n3cc(C)ccc3nc21 (stereo not drawn) | inactive
CS(=O)(=O)c1ccc(C(=O)NNC(=O)c2ccccc2-n2cccc2)cc1 | inactive
CCCCN(C)C(=O)c1ccc2c(c1)N(Cc1cccc(F)c1)C(=O)c1ccccc1S2 | 25.1 µM (active)
CCCNC(=O)Cn1c(=O)/c(=C\c2ccc(-c3ccc([N+](=O)[O-])cc3)o2)s/c1=C\C(=O)C(C)(C)C | inactive
CN(C)CCN/C=C1/C(=O)N(Cc2ccc3c(c2)OCO3)C(=O)c2ccccc21 | inactive
Cc1sc(NC(=O)c2ccco2)nc1-c1ccc2c(c1)CC(C)N2C(=O)C1CC1 (stereo not drawn) | 28.2 µM (active)
O=C(CCN1CCOCC1)N/N=C/c1cc(Br)cc(Br)c1O | inactive
CCCCCCNC(=O)OC12CN(C(=O)OC(C)C)N(C(=O)OC(C)C)CC1(O)CN(S(=O)(=O)c1ccc(C)cc1)C2 (stereo not drawn) | 25.1 µM (active)
O=C(Nc1nc2ccc([N+](=O)[O-])cc2s1)c1ccc(S(=O)(=O)N2CCCc3ccccc32)cc1 | inactive
Cc1ccn2c(Nc3ccccc3C)c(-c3ccccn3)nc2c1 | 15.8 µM (active)
CC(C)C(N)c1csc(NC(=O)Nc2cccc(C(F)(F)F)c2)n1 (stereo not drawn) | 35.5 µM (active)
O=S(=O)(Nc1cccc(-c2nc3cccnc3s2)c1)c1ccc2c(c1)OCCO2 | inactive
N#Cc1ccc(NC(=O)CSc2nc3nc(O)cc(O)c3s2)cc1 | inactive
CC(C)(C)OC(=O)NCc1ccc(CNC(=O)c2[nH]cnc2C(=O)NC2CCN(C(=O)OC(C)(C)C)CC2)cc1 | 20 µM (active)
